In the supplement of paper PMC11732987, “Enantioselective OTUD7B fragment discovery through chemoproteomics screening and high-throughput optimisation” (Communications Chemistry, 2025):

What was measured:
Experiment in all cases: log2 ratio of Biotin-Ahx-Ub-VS probe labelling (fragment/DMSO); higher = less target engagement (more negative = stronger competition), active = hit call of the paper (q ≤ 0.05, log2 ratio ≤ -1)
Conditions in all cases: compound concentration: 200 uM; treatment time: 3 h
[1] = target: T1, USP42 (UniProt Q9H9J4)
T1 sequence (whole entry): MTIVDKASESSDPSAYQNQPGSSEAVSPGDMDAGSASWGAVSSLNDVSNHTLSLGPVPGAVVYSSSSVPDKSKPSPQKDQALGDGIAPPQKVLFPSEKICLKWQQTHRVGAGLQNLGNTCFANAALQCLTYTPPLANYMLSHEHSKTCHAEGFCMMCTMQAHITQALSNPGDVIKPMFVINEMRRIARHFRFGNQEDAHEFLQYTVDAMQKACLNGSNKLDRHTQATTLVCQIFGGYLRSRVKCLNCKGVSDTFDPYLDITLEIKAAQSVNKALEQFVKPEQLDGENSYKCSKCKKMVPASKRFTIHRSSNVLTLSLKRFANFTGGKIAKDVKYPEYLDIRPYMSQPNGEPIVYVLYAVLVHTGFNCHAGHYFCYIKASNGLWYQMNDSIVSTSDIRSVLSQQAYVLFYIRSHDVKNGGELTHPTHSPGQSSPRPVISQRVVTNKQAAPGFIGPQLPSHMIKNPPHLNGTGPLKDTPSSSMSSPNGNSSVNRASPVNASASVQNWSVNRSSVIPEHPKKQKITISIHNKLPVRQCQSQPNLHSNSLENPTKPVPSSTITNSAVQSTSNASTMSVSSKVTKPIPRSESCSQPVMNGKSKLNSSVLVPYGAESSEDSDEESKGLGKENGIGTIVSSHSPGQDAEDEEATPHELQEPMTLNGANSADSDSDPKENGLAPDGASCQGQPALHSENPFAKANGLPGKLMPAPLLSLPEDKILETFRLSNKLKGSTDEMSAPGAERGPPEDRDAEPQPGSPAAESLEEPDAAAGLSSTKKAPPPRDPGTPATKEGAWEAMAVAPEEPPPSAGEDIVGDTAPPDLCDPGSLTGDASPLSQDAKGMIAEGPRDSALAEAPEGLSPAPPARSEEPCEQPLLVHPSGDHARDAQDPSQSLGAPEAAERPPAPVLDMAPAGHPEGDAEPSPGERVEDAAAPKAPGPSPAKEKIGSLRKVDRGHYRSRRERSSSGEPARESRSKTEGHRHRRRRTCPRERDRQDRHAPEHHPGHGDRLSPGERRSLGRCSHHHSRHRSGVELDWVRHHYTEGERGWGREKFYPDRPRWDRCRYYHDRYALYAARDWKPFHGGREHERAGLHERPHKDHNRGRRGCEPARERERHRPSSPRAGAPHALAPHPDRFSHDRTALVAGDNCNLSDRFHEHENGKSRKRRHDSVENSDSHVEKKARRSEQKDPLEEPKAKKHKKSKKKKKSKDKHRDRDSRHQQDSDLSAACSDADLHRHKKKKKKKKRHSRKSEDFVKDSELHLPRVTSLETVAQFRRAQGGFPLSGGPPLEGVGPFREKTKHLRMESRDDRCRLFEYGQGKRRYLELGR
In short: (§1)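 The table lists average log2 ratios of fragment over vehicle, from an unpaired t-test on global-median-normalised Spectronaut label-free quantities. Proteins with ≥2 unique peptides were used. Samples were HEK293T lysate (495 µg) treated in triplicate with fragment at 200 µM or vehicle for 3 h, then with Biotin-Ahx-Ub-VS (0.5 µM final) for 1 h, with labelled DUBs NeutrAvidin-enriched and run by diaPASEF LC-MS/MS.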

[2] = target: USP46 (UniProt P62068)
Chain of USP46 (P62068 whole entry): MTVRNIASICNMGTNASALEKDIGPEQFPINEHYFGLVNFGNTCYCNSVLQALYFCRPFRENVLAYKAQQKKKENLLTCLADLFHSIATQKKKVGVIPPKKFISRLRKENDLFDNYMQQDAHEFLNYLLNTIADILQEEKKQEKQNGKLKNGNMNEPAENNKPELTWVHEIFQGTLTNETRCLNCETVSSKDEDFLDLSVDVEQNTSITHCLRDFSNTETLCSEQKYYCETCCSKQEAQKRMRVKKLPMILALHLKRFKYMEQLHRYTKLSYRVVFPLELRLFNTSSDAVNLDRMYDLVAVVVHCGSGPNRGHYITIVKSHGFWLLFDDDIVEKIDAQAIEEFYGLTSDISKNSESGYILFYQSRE
In short: as §1

[3] = target: T2, USP47 (UniProt Q96K76)
T2 sequence (whole entry): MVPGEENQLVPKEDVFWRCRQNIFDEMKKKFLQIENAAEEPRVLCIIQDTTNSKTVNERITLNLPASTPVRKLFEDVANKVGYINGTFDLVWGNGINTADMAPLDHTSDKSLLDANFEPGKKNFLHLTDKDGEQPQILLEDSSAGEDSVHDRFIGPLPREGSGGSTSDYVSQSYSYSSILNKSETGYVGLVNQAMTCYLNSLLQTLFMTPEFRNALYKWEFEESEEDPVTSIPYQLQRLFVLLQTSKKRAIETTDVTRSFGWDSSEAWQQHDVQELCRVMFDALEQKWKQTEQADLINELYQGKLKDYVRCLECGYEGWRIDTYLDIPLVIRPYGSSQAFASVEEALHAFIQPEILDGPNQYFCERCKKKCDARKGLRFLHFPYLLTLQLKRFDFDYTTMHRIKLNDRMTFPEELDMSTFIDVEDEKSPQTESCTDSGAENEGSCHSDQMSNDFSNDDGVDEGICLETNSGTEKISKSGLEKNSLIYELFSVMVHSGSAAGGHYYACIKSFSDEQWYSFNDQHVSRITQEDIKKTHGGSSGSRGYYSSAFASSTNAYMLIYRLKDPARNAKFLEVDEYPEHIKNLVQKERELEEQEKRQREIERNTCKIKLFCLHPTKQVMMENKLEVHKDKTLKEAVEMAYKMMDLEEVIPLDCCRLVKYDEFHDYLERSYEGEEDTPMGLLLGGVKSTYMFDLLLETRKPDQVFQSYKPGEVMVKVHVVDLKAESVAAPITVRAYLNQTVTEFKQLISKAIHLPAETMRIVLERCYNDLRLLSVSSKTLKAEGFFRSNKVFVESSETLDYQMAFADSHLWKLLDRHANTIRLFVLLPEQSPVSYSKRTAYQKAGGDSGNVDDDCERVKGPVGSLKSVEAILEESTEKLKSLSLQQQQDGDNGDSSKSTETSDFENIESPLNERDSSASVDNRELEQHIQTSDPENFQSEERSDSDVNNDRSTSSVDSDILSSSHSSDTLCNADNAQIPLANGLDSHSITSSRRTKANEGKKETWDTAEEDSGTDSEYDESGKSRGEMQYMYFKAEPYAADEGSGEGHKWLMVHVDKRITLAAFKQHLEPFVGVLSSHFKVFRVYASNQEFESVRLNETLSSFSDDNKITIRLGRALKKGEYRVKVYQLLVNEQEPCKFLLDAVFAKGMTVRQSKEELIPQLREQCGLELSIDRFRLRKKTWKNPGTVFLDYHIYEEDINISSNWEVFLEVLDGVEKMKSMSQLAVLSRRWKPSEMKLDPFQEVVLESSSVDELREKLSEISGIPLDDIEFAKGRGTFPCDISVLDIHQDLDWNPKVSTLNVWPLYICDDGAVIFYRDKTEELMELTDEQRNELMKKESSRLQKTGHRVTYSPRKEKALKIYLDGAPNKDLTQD
In short: as §1

[4] = target: T3, USP48 (UniProt Q86UV5)
T3 sequence (whole entry): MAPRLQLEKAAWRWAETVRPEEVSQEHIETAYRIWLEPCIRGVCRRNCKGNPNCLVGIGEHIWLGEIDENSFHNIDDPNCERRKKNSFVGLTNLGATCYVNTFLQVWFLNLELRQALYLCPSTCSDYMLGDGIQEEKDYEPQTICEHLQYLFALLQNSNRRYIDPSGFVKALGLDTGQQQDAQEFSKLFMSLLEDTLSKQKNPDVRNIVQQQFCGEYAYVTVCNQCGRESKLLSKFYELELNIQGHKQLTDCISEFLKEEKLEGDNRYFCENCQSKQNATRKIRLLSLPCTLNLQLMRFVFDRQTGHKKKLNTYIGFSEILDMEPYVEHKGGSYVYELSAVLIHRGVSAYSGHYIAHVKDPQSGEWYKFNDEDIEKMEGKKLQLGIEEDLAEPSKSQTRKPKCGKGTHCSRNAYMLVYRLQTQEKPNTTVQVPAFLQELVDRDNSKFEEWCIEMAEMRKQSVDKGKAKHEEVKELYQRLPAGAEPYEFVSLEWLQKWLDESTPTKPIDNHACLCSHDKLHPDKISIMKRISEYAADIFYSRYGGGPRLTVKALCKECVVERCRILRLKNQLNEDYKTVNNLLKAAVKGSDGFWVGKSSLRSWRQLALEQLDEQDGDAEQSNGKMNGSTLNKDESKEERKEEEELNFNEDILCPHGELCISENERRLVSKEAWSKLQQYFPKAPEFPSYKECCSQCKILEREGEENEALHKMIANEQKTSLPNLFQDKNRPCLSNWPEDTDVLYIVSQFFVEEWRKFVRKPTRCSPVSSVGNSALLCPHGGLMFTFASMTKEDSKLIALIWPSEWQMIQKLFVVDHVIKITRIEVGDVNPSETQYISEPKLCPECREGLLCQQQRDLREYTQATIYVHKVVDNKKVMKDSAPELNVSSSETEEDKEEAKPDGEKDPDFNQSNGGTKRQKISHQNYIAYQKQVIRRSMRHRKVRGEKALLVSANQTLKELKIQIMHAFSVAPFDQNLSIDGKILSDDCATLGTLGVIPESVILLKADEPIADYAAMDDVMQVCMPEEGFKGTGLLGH
In short: as §1

[5] = target: T4, USP5 (UniProt P45974)
T4 sequence (whole entry): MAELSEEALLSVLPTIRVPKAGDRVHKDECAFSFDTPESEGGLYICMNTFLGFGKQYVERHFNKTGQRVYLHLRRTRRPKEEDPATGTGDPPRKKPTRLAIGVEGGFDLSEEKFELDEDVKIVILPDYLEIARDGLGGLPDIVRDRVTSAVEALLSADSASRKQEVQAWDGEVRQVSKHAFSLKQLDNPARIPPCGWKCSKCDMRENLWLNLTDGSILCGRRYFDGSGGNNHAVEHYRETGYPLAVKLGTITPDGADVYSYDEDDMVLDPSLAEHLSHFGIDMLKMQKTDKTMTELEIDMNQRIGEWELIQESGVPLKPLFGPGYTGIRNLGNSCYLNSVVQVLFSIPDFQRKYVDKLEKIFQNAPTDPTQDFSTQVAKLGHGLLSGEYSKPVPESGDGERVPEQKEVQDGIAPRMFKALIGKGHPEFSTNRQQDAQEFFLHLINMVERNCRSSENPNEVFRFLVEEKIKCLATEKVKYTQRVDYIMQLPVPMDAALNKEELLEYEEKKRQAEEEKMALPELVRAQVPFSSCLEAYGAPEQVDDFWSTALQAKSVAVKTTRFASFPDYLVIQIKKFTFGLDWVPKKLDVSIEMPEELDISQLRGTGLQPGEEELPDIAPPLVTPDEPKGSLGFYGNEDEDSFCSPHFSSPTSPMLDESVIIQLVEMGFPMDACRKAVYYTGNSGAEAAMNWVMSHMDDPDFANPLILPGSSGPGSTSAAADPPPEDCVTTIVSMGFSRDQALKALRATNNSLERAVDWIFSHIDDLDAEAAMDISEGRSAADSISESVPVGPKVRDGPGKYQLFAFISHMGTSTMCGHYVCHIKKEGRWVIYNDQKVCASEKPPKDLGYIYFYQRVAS
In short: as §1

[6] = target: USP54 (UniProt Q70EL1)
In short: as §1

[7] = target: USP7 (UniProt Q93009)
Chain of USP7 (Q93009 whole entry, looked up): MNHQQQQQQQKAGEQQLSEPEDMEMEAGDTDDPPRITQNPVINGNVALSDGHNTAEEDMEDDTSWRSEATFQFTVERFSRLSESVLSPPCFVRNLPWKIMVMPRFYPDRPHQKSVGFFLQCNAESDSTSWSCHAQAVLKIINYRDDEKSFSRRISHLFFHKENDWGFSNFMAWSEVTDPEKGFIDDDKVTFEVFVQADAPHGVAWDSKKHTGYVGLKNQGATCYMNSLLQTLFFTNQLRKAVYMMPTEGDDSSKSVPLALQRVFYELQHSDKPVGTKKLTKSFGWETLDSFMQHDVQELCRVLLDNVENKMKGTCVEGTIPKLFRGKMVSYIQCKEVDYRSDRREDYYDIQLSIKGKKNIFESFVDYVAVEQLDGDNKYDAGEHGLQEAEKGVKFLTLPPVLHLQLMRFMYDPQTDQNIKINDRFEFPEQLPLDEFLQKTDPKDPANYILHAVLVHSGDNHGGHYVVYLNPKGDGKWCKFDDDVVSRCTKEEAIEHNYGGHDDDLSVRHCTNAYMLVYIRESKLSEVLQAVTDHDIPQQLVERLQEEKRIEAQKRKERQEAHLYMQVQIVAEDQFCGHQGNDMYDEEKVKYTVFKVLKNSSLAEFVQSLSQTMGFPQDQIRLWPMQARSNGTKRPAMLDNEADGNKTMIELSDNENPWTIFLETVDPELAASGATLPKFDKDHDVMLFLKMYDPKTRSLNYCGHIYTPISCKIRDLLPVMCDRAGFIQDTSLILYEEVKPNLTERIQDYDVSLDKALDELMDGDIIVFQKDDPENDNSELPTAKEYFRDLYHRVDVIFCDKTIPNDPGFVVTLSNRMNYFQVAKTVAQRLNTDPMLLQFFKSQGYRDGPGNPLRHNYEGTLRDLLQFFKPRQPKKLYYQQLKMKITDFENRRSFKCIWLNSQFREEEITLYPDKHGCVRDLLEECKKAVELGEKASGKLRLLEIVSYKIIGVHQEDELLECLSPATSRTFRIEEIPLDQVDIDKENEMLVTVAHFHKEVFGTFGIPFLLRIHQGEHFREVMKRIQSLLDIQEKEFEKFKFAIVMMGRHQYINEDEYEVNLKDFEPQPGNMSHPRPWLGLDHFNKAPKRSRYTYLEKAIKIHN
In short: as §1

[8] = target: T5, USP8 (UniProt P40818)
T5 sequence (whole entry): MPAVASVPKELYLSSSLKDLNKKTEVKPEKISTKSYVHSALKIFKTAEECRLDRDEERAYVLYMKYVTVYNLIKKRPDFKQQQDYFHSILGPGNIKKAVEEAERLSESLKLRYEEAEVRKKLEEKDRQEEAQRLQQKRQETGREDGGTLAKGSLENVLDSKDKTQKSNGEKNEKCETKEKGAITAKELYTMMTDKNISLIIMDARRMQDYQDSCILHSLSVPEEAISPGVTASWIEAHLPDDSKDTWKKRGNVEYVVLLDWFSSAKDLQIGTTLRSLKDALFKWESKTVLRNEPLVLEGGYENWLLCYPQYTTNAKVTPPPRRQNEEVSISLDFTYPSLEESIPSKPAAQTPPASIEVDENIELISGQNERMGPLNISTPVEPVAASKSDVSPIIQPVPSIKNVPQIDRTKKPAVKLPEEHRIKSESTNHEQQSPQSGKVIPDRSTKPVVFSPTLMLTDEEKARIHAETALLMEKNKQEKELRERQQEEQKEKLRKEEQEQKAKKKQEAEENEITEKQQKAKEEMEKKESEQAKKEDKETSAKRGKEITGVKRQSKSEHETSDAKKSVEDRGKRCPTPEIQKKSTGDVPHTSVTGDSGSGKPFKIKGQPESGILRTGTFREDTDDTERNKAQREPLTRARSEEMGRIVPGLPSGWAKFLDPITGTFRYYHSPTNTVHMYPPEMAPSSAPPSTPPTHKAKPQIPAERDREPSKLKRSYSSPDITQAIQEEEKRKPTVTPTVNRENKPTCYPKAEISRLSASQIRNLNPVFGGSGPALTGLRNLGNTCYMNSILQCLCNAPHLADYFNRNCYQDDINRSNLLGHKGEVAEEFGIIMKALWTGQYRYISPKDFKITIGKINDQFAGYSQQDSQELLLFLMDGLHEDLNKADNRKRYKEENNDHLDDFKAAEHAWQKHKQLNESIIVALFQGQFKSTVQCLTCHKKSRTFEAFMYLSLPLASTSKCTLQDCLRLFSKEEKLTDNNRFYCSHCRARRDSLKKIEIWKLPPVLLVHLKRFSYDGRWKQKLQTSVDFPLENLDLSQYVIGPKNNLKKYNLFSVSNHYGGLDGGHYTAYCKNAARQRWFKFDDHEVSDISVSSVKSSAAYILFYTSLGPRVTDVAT
In short: as §1

[9] = target: USP9X (UniProt Q93008)
Chain of USP9X (Q93008 whole entry): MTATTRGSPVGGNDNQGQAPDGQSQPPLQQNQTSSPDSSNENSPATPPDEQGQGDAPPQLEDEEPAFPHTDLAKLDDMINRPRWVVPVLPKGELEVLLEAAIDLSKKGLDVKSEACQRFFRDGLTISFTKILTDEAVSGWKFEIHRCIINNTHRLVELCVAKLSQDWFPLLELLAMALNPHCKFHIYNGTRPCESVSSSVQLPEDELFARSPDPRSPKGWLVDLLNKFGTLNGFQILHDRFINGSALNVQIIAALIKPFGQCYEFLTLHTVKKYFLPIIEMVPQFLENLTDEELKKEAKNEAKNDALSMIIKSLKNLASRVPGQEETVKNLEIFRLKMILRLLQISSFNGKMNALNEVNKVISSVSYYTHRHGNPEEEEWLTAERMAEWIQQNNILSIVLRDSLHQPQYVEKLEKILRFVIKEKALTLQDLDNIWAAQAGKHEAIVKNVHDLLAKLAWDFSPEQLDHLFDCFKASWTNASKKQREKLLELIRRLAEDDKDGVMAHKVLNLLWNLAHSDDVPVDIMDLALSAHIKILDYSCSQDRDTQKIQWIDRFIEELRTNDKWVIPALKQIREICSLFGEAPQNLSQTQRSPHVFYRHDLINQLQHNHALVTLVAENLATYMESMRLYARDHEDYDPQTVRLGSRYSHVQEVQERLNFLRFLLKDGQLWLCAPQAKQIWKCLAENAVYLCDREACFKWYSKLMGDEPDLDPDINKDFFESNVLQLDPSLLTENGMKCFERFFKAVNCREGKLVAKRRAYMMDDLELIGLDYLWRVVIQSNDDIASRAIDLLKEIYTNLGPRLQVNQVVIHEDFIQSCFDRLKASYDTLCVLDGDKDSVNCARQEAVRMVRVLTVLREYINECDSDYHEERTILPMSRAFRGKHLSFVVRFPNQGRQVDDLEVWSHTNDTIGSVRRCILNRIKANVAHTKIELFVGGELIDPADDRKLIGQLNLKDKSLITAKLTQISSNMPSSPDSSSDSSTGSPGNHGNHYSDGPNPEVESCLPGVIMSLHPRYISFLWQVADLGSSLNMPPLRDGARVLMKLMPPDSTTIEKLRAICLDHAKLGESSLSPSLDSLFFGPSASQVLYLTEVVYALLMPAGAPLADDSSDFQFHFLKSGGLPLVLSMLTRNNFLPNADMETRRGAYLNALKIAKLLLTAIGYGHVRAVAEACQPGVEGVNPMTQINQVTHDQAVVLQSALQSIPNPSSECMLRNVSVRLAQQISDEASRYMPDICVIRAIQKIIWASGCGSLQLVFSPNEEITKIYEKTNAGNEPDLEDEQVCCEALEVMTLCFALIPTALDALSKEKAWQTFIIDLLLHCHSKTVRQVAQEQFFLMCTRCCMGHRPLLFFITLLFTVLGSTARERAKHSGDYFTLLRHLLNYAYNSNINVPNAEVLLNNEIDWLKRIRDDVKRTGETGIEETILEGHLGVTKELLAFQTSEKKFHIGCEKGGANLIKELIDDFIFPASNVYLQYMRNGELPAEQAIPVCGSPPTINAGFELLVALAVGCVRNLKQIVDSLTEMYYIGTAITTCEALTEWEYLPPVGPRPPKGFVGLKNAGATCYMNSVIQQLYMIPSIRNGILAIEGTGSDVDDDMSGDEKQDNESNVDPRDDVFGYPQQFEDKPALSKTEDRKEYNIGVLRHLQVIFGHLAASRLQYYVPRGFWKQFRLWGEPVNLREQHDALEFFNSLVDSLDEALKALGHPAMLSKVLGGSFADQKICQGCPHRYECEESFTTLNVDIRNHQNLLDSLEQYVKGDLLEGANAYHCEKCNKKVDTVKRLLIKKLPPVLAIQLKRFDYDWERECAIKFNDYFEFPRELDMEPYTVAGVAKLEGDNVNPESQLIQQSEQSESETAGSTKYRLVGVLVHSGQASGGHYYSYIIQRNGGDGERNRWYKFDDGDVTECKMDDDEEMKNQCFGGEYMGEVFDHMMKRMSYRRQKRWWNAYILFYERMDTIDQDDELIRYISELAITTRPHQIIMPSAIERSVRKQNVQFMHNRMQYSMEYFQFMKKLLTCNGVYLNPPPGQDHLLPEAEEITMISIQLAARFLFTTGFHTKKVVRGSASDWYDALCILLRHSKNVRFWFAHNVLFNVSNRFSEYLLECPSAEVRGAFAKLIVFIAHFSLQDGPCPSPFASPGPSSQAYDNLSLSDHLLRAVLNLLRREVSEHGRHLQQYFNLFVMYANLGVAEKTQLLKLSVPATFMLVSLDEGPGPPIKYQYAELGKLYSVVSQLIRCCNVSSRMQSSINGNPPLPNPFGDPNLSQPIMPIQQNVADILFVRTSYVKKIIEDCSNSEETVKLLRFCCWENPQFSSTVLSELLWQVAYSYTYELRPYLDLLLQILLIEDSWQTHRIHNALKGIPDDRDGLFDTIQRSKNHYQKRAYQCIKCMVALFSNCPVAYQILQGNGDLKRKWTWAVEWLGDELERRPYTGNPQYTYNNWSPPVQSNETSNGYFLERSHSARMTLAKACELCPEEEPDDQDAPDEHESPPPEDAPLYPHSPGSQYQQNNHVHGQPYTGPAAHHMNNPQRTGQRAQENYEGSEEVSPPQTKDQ
In short: as §1

[10] = target: UniProt O00487
Chain of UniProt O00487 (O00487 whole entry): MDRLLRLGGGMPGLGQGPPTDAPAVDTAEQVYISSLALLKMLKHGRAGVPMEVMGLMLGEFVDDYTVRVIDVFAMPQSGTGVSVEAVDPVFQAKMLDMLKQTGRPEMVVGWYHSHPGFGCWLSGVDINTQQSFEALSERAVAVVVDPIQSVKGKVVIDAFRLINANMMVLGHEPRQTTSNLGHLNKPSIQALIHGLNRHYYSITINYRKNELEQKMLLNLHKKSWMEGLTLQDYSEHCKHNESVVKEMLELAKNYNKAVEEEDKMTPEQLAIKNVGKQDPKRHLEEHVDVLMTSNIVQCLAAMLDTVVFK
In short: as §1

Measured: log2 ratio of Biotin-Ahx-Ub-VS probe labelling

CCC(NC(=O)CCl)c1ccc(Cl)cc1 (stereo not given)
inactive: [1] 0.358 | [2] -0.00255 | [3] -0.558 | [4] -0.293 | [5] 0.0661 | [6] 0.671 | [7] -0.195 | [8] -0.0586 | [9] -0.112 | [10] 0.0429

Cl.Cn1cnc2cc(CNC(=O)CCl)ccc21
inactive: [1] 0.00921 | [2] -0.0392 | [3] -0.0799 | [4] 0.192 | [5] -0.445 | [6] -0.109 | [7] -0.083 | [8] -0.103 | [9] -0.0792 | [10] -0.00543

O=C(CCl)N1CCc2[nH]c3ccccc3c2C1
inactive: [1] 0.132 | [2] -0.655 | [3] -0.863 | [4] -0.532 | [5] -0.461 | [6] -0.00488 | [7] -0.511 | [8] -0.774 | [9] -0.846 | [10] -0.243

O=C(CCl)NC1CCN(C(=O)C2CCCCC2)CC1
inactive: [1] 0.471 | [2] 0.262 | [3] 0.301 | [4] 0.136 | [5] -0.157 | [6] 0.282 | [7] -0.045 | [8] 0.139 | [9] 0.243 | [10] 0.0749
